# From article PMC13541613, “GHT-SELEX demonstrates unexpectedly high intrinsic sequence specificity and complex DNA binding of many human transcription factors”
# Assays:
# Experiment in all cases: HT-SELEX; 20 mM HEPES pH 7, 140 mM KCl, 5 mM NaCl, 1 mM K2HPO4, 2 mM MgSO4, 100 uM EGTA, ZnSO4, 0.1% Tween20; room temperature, 1 h; high values mean tight binding
# Conditions in all cases: protein: ivt; tags: eGFP (N-terminal); dsDNA, one strand shown
# [1] = target: ZNF721 full-length (Homo sapiens, UniProt Q8TF20-2 1-923)
# Chain of ZNF721 full-length (Q8TF20 other isoform, or with tags, fused parts or gaps): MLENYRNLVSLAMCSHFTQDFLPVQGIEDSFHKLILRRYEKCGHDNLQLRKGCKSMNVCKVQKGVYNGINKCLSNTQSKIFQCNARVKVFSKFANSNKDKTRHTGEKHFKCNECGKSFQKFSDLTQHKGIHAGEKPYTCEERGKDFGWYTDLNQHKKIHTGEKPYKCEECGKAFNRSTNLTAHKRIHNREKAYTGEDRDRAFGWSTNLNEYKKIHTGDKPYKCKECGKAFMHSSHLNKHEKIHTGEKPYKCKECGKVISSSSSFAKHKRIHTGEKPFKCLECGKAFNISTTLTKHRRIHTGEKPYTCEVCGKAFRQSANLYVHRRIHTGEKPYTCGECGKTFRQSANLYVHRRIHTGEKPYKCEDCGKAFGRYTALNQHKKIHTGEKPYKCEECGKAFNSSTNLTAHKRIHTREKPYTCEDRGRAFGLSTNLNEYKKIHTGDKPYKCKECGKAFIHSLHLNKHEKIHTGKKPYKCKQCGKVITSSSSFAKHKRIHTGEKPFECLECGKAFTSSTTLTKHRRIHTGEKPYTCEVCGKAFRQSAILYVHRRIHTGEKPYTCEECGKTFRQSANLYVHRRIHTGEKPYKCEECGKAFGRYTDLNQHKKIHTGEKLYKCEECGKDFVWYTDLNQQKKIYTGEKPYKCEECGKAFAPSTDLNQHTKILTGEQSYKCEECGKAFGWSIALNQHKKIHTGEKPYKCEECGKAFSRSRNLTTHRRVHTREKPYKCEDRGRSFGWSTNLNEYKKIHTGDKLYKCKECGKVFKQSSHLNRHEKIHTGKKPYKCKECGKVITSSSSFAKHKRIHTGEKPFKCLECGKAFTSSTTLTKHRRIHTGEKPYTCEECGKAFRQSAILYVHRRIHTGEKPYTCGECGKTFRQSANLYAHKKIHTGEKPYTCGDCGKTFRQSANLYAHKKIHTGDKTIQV
# How it was run: (§1)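 The binding signal is a relative k-mer count in selected reads, and higher values mean tighter binding. To obtain these reads, bead-bound tagged transcription factor (full-length or DNA-binding-domain fragment, produced in HEK293 lysate or cell-free extract) was mixed with a randomized 40-base DNA library for 1 h at room temperature in low-stringency HEPES/KCl buffer with Tween20. Bound DNA was recovered by washing and heat elution, PCR-amplified through successive cycles and sequenced on Illumina (~3 million 60 bp reads per sample).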
# [2] = target: ZNF721 DBD2 (Homo sapiens, UniProt Q8TF20-2 395-923)
# Chain of ZNF721 DBD2 (Q8TF20 383-911): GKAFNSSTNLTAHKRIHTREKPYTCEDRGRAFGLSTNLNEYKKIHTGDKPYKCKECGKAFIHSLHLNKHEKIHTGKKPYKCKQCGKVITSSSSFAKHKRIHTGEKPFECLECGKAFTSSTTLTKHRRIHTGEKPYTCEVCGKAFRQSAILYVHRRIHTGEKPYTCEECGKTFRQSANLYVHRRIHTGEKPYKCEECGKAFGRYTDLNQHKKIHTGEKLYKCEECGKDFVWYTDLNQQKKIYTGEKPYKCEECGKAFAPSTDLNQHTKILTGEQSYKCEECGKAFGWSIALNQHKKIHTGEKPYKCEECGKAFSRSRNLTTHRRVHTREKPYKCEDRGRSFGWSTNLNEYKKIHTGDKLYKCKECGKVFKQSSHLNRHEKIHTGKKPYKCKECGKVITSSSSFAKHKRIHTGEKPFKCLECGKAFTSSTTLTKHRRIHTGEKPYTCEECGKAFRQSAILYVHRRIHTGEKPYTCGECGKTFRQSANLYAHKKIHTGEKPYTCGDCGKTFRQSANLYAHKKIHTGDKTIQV
# How it was run: as §1
# [3] = target: ZNF721 DBD1 (Homo sapiens, UniProt Q8TF20-2 29-461)
# Chain of ZNF721 DBD1 (Q8TF20 17-449): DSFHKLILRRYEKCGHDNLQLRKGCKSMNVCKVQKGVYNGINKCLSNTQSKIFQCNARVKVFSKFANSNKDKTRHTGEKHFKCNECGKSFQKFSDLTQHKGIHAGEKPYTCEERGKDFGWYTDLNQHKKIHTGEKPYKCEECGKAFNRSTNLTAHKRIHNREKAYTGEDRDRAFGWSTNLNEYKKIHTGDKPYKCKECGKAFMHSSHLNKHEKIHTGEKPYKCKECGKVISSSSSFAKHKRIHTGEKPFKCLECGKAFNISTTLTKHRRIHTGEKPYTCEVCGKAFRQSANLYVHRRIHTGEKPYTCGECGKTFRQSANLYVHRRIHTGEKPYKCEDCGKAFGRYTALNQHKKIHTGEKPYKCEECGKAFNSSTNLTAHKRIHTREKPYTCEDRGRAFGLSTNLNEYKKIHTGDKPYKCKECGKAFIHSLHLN
# How it was run: as §1
Sequence,binding signal [1] [relative 10-mer count],binding signal [2] [relative 10-mer count],binding signal [3] [relative 10-mer count]
AAACAGCACA,0.11,0.109,
AAAACAGCAT,0.921,1,
CAGGGTATCC,0.221,0.431,
TAAAAAAAAA,0.115,0.0464,0.0133
CCTCCCCCGC,0.131,0.00348,0.00647
AACCCTGCTT,0.197,0.258,
AAAAGCAGTG,0.383,0.397,
AAAAACAGCG,0.589,0.668,
ACAGGGTATC,0.137,0.2,
AAAGGAACAG,0.113,0.0545,
AAAAACAGAG,0.212,0.213,
AAACAGCAGT,0.106,0.159,
AAGCAGTGTC,0.13,0.151,
AAAAACAGCC,0.167,0.172,
AAGAAAACAG,0.177,0.222,
ACAGAGTACC,0.123,0.152,
ACAAAGCAGT,0.146,0.174,
AAAACAGGGG,0.112,0.145,
CAAAGCAGCA,0.112,0.132,
CCCCCCAACC,0.194,0.00707,0.00651

Sequence,binding signal [1] [relative 10-mer count],binding signal [2] [relative 10-mer count],binding signal [3] [relative 10-mer count]
ACAAAGCAGC,0.189,0.238,
ACAGCGTCTC,0.212,0.344,
AAAAACAGTC,0.149,0.169,
AGAAAACAGC,0.251,0.322,
AAACAGTGTC,0.116,0.209,
GAAAACAGCA,0.299,0.388,
ACCCCACCCA,0.173,0.00419,0.00583
CAGCGTTGCC,0.143,0.423,
CACAAAAAAA,0.181,0.0847,0.0107
AAAACAGCAG,0.243,0.264,
AAAAAACAGC,1,0.902,
AACGCTGCTT,0.207,0.327,
CAGCATATCC,0.162,0.216,
CCCACCCTAC,0.114,0.0116,0.00748
CAGGGTTGCC,0.155,0.49,
ACGAAAACAG,0.106,0.149,
AAAACAGGGT,0.391,0.506,
AAAAAAAAGA,0.116,0.0612,0.00757
AAAAGCAGCG,0.276,0.326,
AAAACAGAGT,0.236,0.279,

Sequence,binding signal [1] [relative 10-mer count],binding signal [2] [relative 10-mer count],binding signal [3] [relative 10-mer count]
ACAAAACAGT,0.115,0.123,
AAAAAACAGG,0.278,0.289,
AAAAAACAGT,0.466,0.516,
AAAAAGCAGG,0.195,0.172,
AAAAGCAGGG,0.207,0.218,
AAAACAGCGT,0.759,0.975,
AAAACAGCCC,0.152,0.156,
ACAGTGTTTC,0.14,0.272,
AACAGCGTAC,0.19,0.275,
AAAACAGCGG,0.134,0.189,
AATAAAACAG,0.132,0.168,
AGACACTGCT,0.109,0.127,
AACAGAGTAC,0.127,0.166,
AACAGCGTAT,0.225,0.366,
CGAAAACAGC,0.167,0.261,
CAAAACAGCG,0.142,0.176,
GAAACGCTGC,0.102,0.169,
CAGCGTTTCC,0.342,0.861,
